Whole data set: some 33,000 sequences, median “E-score (-0.5 to 0.5)” near -8e-05, cut for the highest 2% near 0.23. This is one part of a sample in which the highest values are shown more often than they occur.
Each sequence was assayed against T1, Nrg2 (UniProt P38082) (assay: PBM E-score (8-mer binding enrichment) (E-score (-0.5 to 0.5)); higher = stronger / more preferred TF binding). Conditions: protein concentration: 100 nM; construct: GST-full length.
T1 sequence: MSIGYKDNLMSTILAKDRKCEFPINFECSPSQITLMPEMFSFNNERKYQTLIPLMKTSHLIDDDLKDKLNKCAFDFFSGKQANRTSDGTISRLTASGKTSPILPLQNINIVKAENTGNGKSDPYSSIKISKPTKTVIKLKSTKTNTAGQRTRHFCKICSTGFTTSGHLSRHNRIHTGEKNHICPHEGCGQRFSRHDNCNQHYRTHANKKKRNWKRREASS
Procedure, shortened: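 Universal all-10-mer Agilent arrays, double-stranded by primer extension on fresh or once-stripped slides, were probed with about 100-200 nM GST-tagged yeast transcription factors made by PURExpress. Fluorescent anti-GST detected bound protein, and masliner normalised the scans. E-scores from the Universal PBM Analysis Suite were given to each ungapped eight-base word pooled with its reverse complement.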

| Sequence | PBM E-score |
| --- | --- |
| CCGAACCA | -0.00203 |
| CTGGTGGC | 0.00474 |
| AGGCATAT | -0.0234 |
| CATTCGCA | -0.0034 |
| GGAAACAA | 0.105 |
| ATTTAGTC | 0.0158 |
| ATCAGAAA | -0.042 |
| GCGACCAC | -0.0633 |
| TGGCATAA | 0.144 |
| GCCCTTGA | -0.00607 |
| ATCCCTCA | -0.0503 |
| ATGAATGA | 0.0659 |
| GCCTGAAC | -0.211 |
| AACAAGTA | -0.0255 |
| ATACCCTG | 0.295 |
| ATGCGCGG | 0.121 |
| GCGCGCGA | 0.251 |
| AGCCCATC | -0.0428 |
| ACGCGCAG | 0.025 |
| CGAGCTCC | 0.12 |
| ATCGCGCA | -0.004 |
| AATAAGAT | 0.0228 |
| ACACAGGG | 0.238 |
| CAGGTCTA | -0.0487 |
| CACCTCGA | 0.256 |

| Sequence | PBM E-score |
| --- | --- |
| ATACCCTA | 0.119 |
| ATAAGAAC | 0.36 |
| CATCTCAC | -0.0644 |
| GTTAGGCA | -0.146 |
| CCGCGGGC | 0.0924 |
| GCTATTCC | -0.0857 |
| AAAGGGTT | 0.0608 |
| TCTGCAAA | -0.0511 |
| GTAGGTAA | 0.00715 |
| GACAGGGA | 0.252 |
| GCCGTACC | -0.0541 |
| AAGGATTC | -0.124 |
| ATGATCTC | 0.087 |
| AAACCGCC | 0.041 |
| CGAGCTGA | 0.243 |
| GGGATCAA | -0.0876 |
| GAATAATA | 0.238 |
| CGGCCATA | -0.123 |
| AATGGCAC | -0.0263 |
| GGTCCAGA | 0.125 |
| ACCCTGGC | 0.338 |
| CCCACCCG | 0.231 |
| AAGCTACT | 0.0546 |
| GAGAAAGC | 0.0912 |
| CTCGGAAA | -0.0457 |

| Sequence | PBM E-score |
| --- | --- |
| AGGAGCAC | 0.0739 |
| ACTCCTCA | -0.24 |
| TCAGTGCA | 0.0253 |
| ACCGCATC | 0.159 |
| CACCTCAG | -0.11 |
| CCCGACAA | 0.261 |
| AACGGCAT | 0.23 |
| ATATACTC | 0.0973 |
| GGCAATTA | 0.103 |
| AGTTGGCA | 0.1 |
| ATATCGCC | 0.0573 |
| AGGGTCAT | 0.132 |
| ATTGAGAA | 0.232 |
| GCGCGCAC | 0.165 |
| CCAACTAA | 0.0905 |
| CCGGAACA | -0.0209 |
| CAATATAA | 0.212 |
| AGGGGTAC | 0.142 |
| ACGGACGT | -0.169 |
| CGCTTATC | -0.0744 |
| CGTGGGGA | 0.121 |
| AATATGGA | 0.0669 |
| GTCCTGGA | -0.261 |
| CAGAGCGC | -0.213 |
| AGGCCCCT | 0.0783 |

| Sequence | PBM E-score |
| --- | --- |
| ACGCGATC | 0.146 |
| CTTGCGAC | -0.142 |
| ATACCCTC | 0.0223 |
| CCCGCGGA | 0.204 |
| ACCCCGGG | -0.056 |
| CCTTGCTC | 0.0643 |
| GCCGCATA | 0.231 |
| CCTTATCC | -0.23 |
| CAATACAC | 0.0544 |
| ATATATGC | 0.18 |
| ACGATCGA | 0.0838 |
| CAATGATA | 0.128 |
| ATTATGAC | -0.0447 |
| CCGCCCTC | -0.112 |
| CGCGCTTA | 0.254 |
| ATTGCGAG | 0.0375 |
| CTAAACCA | -0.179 |
| GGGCATAA | 0.109 |
| TCACTGCA | 0.167 |
| CAGAGACC | -0.212 |
| ACTACAGG | 0.237 |
| TGCGCGCA | 0.211 |
| CACGCGGA | 0.234 |
| CTCGATTA | 0.251 |
| AATTCAGG | 0.336 |

| Sequence | PBM E-score |
| --- | --- |
| AAGGGCCA | -0.0108 |
| ATACGCAA | 0.232 |
| CATTAAAG | 0.119 |
| AACAATAC | 0.202 |
| TCTTCTAA | -0.0126 |
| AGCGTCGA | 0.244 |
| ACCCGCGT | -0.119 |
| ATAGTGAC | -0.0527 |
| TGAATTAA | 0.273 |
| CACTGAAA | 0.0555 |
| ATCTCAAG | 0.238 |
| CAAAAGGA | -0.0703 |
| AATCATAC | 0.116 |
| ACCAATAT | 0.213 |
| ATAATCAA | 0.0599 |
| AAAGAGGC | -0.228 |
| ATCTGAGG | 0.0579 |
| GAACCCAA | 0.0482 |
| ATAAATCA | 0.0708 |
| CAAGCGCA | 0.363 |
| GGGGTCCA | 0.27 |
| ATTAGTAC | 0.14 |
| CGGCATTA | 0.0976 |
| GCAACAGA | 0.0125 |
| CACGGGGC | -0.0105 |

| Sequence | PBM E-score |
| --- | --- |
| ACAAGAGA | 0.24 |
| AGCGTTAC | -0.146 |
| CGGACGAA | 0.233 |
| AGAACCTC | -0.232 |
| AGCTAGCT | 0.244 |
| CGATCTCC | -0.0956 |
| GCGGAATA | 0.0652 |
| GGTTCAGA | 0.0397 |
| CTGATGAA | 0.0121 |
| ATACCGAC | -0.243 |
| CTTTGTTC | 0.0376 |
| ACCCTTGG | 0.198 |
| GCCTGACC | -0.0177 |
| GATCTCCA | 0.0533 |
| AATCGGCG | 0.0404 |
| TAACACTA | 0.248 |
| ATCCCATA | -0.0872 |
| AGGGACAC | 0.204 |
| AATAAATG | 0.158 |
| GCCGACAC | -0.0613 |
| GACCTCGA | 0.126 |
| CCCTTACG | -0.128 |
| ATATCGAC | 0.255 |
| TAATGATA | 0.243 |
| AATCTCGG | 0.0273 |

| Sequence | PBM E-score |
| --- | --- |
| CTGGCGCC | 0.281 |
| CAATCCAC | -0.0677 |
| GCGAATTA | 0.279 |
| CACATACA | -0.0126 |
| AATTCTAG | -0.027 |
| GTCCAGAC | -0.175 |
| CTGCGCGA | -0.0667 |
| ATTTATTA | 0.273 |
| CAGGGTTC | 0.387 |
| AAATATAA | 0.161 |
| AGGTAGAT | -0.104 |
| CGAGCGAG | 0.249 |
| GAGACTAA | -0.027 |
| TAAGTGAA | 0.0844 |
| CTTTACTC | 0.144 |
| ATAAACCC | 0.307 |
| CCCACCCA | 0.0597 |
| ACACGCGT | 0.00123 |
| ATAAAAGG | -0.128 |
| ATCCTCAG | 0.1 |
| AAGGGCCT | 0.0464 |
| ACAGCGAT | -0.201 |
| AACGGCAC | -0.244 |
| AGGGCCCG | 0.0729 |

— the supplement of paper PMC3334620
